Most compounds without a hit are left out; they make up all but 2.4% or so of the library.
Pol eta inh-1 – blocks human DNA polymerase eta activity. recombinant Pol eta, fluorescent DNA replication assay. Potency, µM (top dose mostly 114 µM), hits mostly inhibitors. 1.2% of 390,000 active. AID 588591
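Pol eta (10 nM) was preincubated with compounds for 15 min at room temperature, after which fluorescent replication substrate (50 nM final) was added to start the reaction. Fluorescence was read kinetically at 0 and 10 min.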
Pol beta inh – inhibitors of human DNA polymerase beta. Potency, µM (series often up to 114 µM), most hits filed as inhibitors. AID 485314. 1.3% of 340,000 active. Pol beta primer extension/strand displacement, fluorescence kinetic. P06746
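Kinetic readout of DNA synthesis with strand displacement by Pol beta. Compound and 10 nM enzyme sit 15 min at room temperature; 50 nM substrate starts the reaction, read immediately and at 10 min.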
POLI inh – DNA polymerase iota (human) inhibition. Q9UNA4. Pol iota fluorescent replication assay, 10 min. Potency, µM (highest dose often 115 µM), most hits filed as inhibitors. 1% of 390,000 active. AID 588590
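Fluorescent replication assay read twice, at 0 min and 10 min after adding 50 nM (final) substrate. Enzyme (10 nM) and compounds were first incubated 15 min at room temperature; enzyme-free buffer wells were negative controls.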
FEN1 inhibitor – human FEN1 inhibition; P39748; Recombinant FEN1 flap cleavage, fluorescence, 15 min; Potency, µM (titrated, usually from 114 µM), usual class: inhibitors; 0.35% of 390,000 active; note: nearly all actives have a fitted effect of over 65% in size
Target sequence (P39748 whole entry, looked up): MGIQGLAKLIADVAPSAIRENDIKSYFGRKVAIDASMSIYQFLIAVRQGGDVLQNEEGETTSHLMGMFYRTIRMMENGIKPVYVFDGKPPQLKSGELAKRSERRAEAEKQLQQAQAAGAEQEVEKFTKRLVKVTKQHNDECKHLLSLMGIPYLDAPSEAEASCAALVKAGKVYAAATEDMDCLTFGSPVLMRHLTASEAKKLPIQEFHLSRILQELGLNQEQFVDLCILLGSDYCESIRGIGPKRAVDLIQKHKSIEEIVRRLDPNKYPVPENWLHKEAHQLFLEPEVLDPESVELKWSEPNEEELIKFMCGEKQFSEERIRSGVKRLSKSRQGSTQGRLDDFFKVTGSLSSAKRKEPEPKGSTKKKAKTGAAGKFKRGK
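Nuclease activity of 10 nM FEN1 was measured after 15 min of room-temperature exposure to titrated compounds, by adding 50 nM flap substrate and reading plates at 0 and 15 min.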
Pol kappa inh-1 – blocks human DNA polymerase kappa activity. purified Pol kappa, fluorescent DNA synthesis assay, 10 min. 0.53% of 400,000 active. AID 588579. Q9UBT6. Potency, µM (series often up to 107 µM), usual class: inhibitors
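Readout: fluorescence, taken kinetically at 0 and 10 min. Conditions: 10 nM Pol kappa, 15 min RT compound preincubation, 50 nM substrate final. Controls: enzyme-free buffer wells.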
PGK inhibitor – blocks T. brucei phosphoglycerate kinase. P07378. PGK/GAPDH coupled, Kinase-Glo luminescence, 60 min. Potency, µM (doses to about 57.5 µM), actives largely listed as inhibitors. 0.043% of 380,000 active. AID 602233; note: nearly all actives have a fitted effect of over 60% in size
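Recombinant glycosomal PGK reaction used 1,3-bisphosphoglycerate generated in-well by GAPDH (100nM final) in 100mM TEA pH 7.6, 5mM MgCl2, 0.01% Tween-20. After 60 minutes at room temperature, ATP was read by Kinase-Glo Plus luminescence end-point.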
GALK inh confirm – galactokinase (human) inhibition, confirmation; purified GALK, Kinase-Glo ATP depletion luminescence; 70% of 150 active; shares compounds with Pol eta inh-1; Potency, µM (highest dose often 115 µM), hits mostly inhibitors
GALK redox cs – counter-screen for GALK inhibitors: redox cycling H2O2 generation. 40% of 150 active. Phenol red-HRP H2O2 redox cycling, absorbance 600 nm. Potency, µM (top dose mostly 115 µM), hits mostly inhibitors. shares compounds with Pol eta inh-1. AID 2035
HEK293 viability – HEK-293 cytotoxicity, GALK inhibitor secondary. shares compounds with Pol eta inh-1. HEK-293 viability, ATP luminescence (CellTiter-Glo), 24/48 h. Potency, µM (doses to about 46.1 µM), most hits filed as inhibitors. 10% of 170 active. AID 2547
Pol kappa inh-2 – Pol kappa (human) inhibition, cherry-pick confirmation; shares compounds with Pol eta inh-1; purified Pol-kappa, fluorescent strand-displacement substrate; Potency, µM, usual class: inhibitors; 76% of 920 active; AID 720501
Pol eta inh-2 – confirmation of human DNA polymerase eta inhibitors. shares compounds with Pol eta inh-1. Pol eta primer extension, TAMRA/BHQ fluorescence, 10 min. Potency, µM, most hits filed as inhibitors. 64% of 2,600 active. AID 720502
Large screens that a line does not name were inactive (follow-up assays come after a bar, where shown). Calls come from the whole dose curve; as a rule, active = well fitted curve in the direction sought with a large enough effect; inconclusive = small, poorly fitted or top-dose-only effect, or another doubt; inactive = no such curve, though single readings can be large; an effect the other way counts as inactive or inconclusive.

COc1cccc(/C=C2\Oc3cc(OC(=O)N4CCOCC4)ccc3C2=O)c1	none
O=C(CSc1nc(=O)n2ccccc2n1)NCc1ccc2c(c1)OCO2	none (no result: Pol beta inh)
Cc1ccc(C)c(NC(=O)CCNS(=O)(=O)c2ccc3[nH]c(=O)oc3c2)c1	Pol eta inh-1 22µM, Pol beta inh 11µM | Pol eta inh-2 inconclusive
Oc1ccc(/C=N/Nc2ncnc3c2ncn3Cc2ccccc2)cc1O	Pol eta inh-1 3.2µM, Pol beta inh 3.5µM, POLI inh 2.2µM, Pol kappa inh-1 inconclusive | Pol eta inh-2 48
Cc1ccc(C(=O)CSC2=C(C#N)C(c3ccco3)CC(=O)N2)c(C)c1 (stereo unspecified)	Pol eta inh-1 79µM, Pol beta inh 32µM, POLI inh 18µM, Pol kappa inh-1 inconclusive | Pol eta inh-2 inconclusive
CCc1cc(C(=O)Nc2ccc(S(=O)(=O)NC3=NCCCCC3)cc2)sc1C	Pol eta inh-1 56µM, POLI inh 22µM, Pol kappa inh-1 50µM (no result: Pol beta inh) | Pol eta inh-2 inconclusive
Cc1nc2ncnn2c(N2CCN(C(=O)Cc3cccs3)CC2)c1C	Pol eta inh-1 79µM, Pol beta inh 20µM, POLI inh inconclusive, Pol kappa inh-1 inconclusive | Pol eta inh-2 inconclusive
CC[C@H](C)[C@H](N)C(=O)N[C@@H](CC(N)=O)C(=O)N1CCC[C@H]1C(=O)N[C@H](C(=O)N[C@@H](Cc1ccc(O)cc1)C(=O)N[C@@H](CCCN=C(N)N)C(=O)N[C@@H](CC(C)C)C(=O)N[C@@H](CCCN=C(N)N)C(=O)N[C@@H](Cc1ccc(O)cc1)C(N)=O)[C@@H](C)CC	none (no result: Pol eta inh-1, Pol beta inh, POLI inh, FEN1 inhibitor, PGK inhibitor)
O=C(NCc1ccccc1Br)C1CCCN(C(=O)N2CCOc3ccccc32)C1 (stereo unspecified)	none
COc1ccc(OC)c(C2CC(=O)N3CN(c4ccccc4)CSC3=C2C#N)c1 (stereo unspecified)	FEN1 inhibitor inconclusive
CCOC(=O)c1cc2c(=O)n3ccccc3nc2n(Cc2ccco2)c1=NC(=O)c1ccc(OCC)cc1	POLI inh inconclusive
COc1ccc2ccccc2c1/C=N/Nc1cccc(C(=O)O)c1	none
O=[N+]([O-])c1ccc(O)c(C=NNc2ccc(S(=O)(=O)O)cc2)c1	Pol eta inh-1 6.3µM, POLI inh 22µM, Pol kappa inh-1 inconclusive (no result: Pol beta inh) | Pol kappa inh-2 21 | Pol eta inh-2 54
O=C(O)c1cccc(-n2cccc2C=C2C(=O)c3ccccc3C2=O)c1	Pol eta inh-1 16µM, Pol beta inh inconclusive, POLI inh inconclusive, FEN1 inhibitor 50µM | Pol eta inh-2 76
O=C(NCc1ccco1)c1nc2nc(-c3cccs3)cc(C(F)(F)F)n2n1	Pol eta inh-1 18µM, Pol beta inh inconclusive, POLI inh inconclusive, Pol kappa inh-1 inconclusive | Pol eta inh-2 76
CC1CN(c2c(F)c(N)c3c(=O)c(C(=O)O)cn(C4CC4)c3c2F)CC(C)N1 (stereo unspecified)	none (no result: Pol eta inh-1, Pol beta inh, POLI inh, FEN1 inhibitor, PGK inhibitor)
Cc1ccc(F)cc1-c1ccc(C(=O)N=C(N)N)o1	none (no result: Pol eta inh-1, Pol beta inh, POLI inh, FEN1 inhibitor, PGK inhibitor)
O=c1nc2ccccc2c2n1CC(CN1CCN(c3ccccc3)CC1)N2 (stereo unspecified)	none (no result: Pol eta inh-1, Pol beta inh, POLI inh, FEN1 inhibitor, PGK inhibitor)
COc1cccc(NC(=O)Cn2cc(S(=O)(=O)N3CCCC3)c(S(=O)(=O)N3CCCC3)c2)c1	Pol eta inh-1 89µM, Pol beta inh inconclusive, POLI inh inconclusive, PGK inhibitor inconclusive | Pol kappa inh-2 38 | Pol eta inh-2 inconclusive
CO[C@@]1(NC(=O)C2SC(=C(C(N)=O)C(=O)O)S2)C(=O)N2C(C(=O)O)=C(CSc3nnnn3C)CS[C@@H]21 (stereo partly specified)	POLI inh 11µM, Pol kappa inh-1 45µM (no result: Pol beta inh) | Pol eta inh-2 30
CC(C)(C)n1ncc2c(=O)n(Cc3ccc(F)cc3Cl)cnc21	none (no result: Pol eta inh-1, Pol beta inh, PGK inhibitor)
Cc1cccc(C(=O)NC(=O)Nc2ccc(-n3nc(C(F)(F)F)cc3C(F)(F)F)cc2)c1	none
Cn1cnnc1Sc1ccc(/C=C(\CCC(=O)O)c2nc3ccccc3s2)cc1[N+](=O)[O-]	none
O=c1c(O)cc(C2Oc3cc(O)cc(O)c3CC2O)cc2c(C3Oc4cc(O)cc(O)c4CC3O)cc(O)c(O)c12 (stereo unspecified)	Pol kappa inh-1 0.71µM (no result: Pol eta inh-1, Pol beta inh, POLI inh, FEN1 inhibitor, PGK inhibitor) | GALK inh confirm 5.3µM | GALK redox cs 5.3µM | HEK293 viability inactive
CCOC(=O)c1c(NC(=O)c2ccc(S(=O)(=O)N(C)C3CCCCC3)cc2)sc2c1CCN(C(C)C)C2	none
COc1ccc(/C=C2\SC(=S)N(CCCC(=O)Nc3ccc(C(=O)O)cc3)C2=O)cc1OC	Pol eta inh-1 inconclusive, Pol beta inh inconclusive, POLI inh 56µM, FEN1 inhibitor inconclusive | Pol kappa inh-2 42
O=S(=O)(c1ccc(Cl)cc1)N1CCOCC1	none (no result: Pol eta inh-1, Pol beta inh, PGK inhibitor)
Cc1ccc(-c2nc3ncccc3o2)cc1NC(=O)COc1ccc(C(C)C)cc1	Pol beta inh inconclusive
CCn1cc2nc(SCC(=O)Nc3cc(OC)cc(OC)c3)n(Cc3ccc(Cl)cc3)c(=O)c2n1	none
N[C@H](C(=O)O)C1C(C(=O)O)C1C(=O)O (stereo partly specified)	none (no result: Pol eta inh-1, Pol beta inh, POLI inh, FEN1 inhibitor, PGK inhibitor)
Cc1ccccc1NC(=O)CSc1nc2nccnc2c(=O)n1CCc1c[nH]c2ccccc12	none
O=S(=O)(Nc1c(S(=O)(=O)c2ccccc2)c2nc3ccccc3nc2n1C1CCCCC1)c1ccccc1	Pol eta inh-1 22µM, POLI inh 3.5µM | Pol kappa inh-2 30
Cc1[nH]n(-c2ncc(-c3ccccc3)s2)c(=O)c1C(c1ccc(Cl)cc1)C(C#N)C#N (stereo unspecified)	Pol eta inh-1 28µM, Pol beta inh 32µM, POLI inh inconclusive, Pol kappa inh-1 inconclusive | Pol eta inh-2 inconclusive
Cc1cc(C=C2C(=O)c3ccccc3C2=O)c(C)n1-c1ccc(C(=O)O)cc1	Pol eta inh-1 25µM, Pol beta inh inconclusive, POLI inh 35µM, FEN1 inhibitor inconclusive, Pol kappa inh-1 inconclusive | Pol eta inh-2 inconclusive
CCCCC(CC)CNC(=O)CN1C(=O)CSc2ccc(S(=O)(=O)N3CCOCC3)cc21 (stereo unspecified)	POLI inh inconclusive
Cc1ccc(O)c(N=Cc2cc(Cc3ccccc3)cc([N+](=O)[O-])c2O)c1	Pol eta inh-1 79µM, Pol beta inh 5.6µM, POLI inh inconclusive, FEN1 inhibitor inconclusive, Pol kappa inh-1 inconclusive | Pol kappa inh-2 67
